Molecules are shown by their SMILES. About 770 (0.35%) of roughly 220,000 compounds were called active. No stated cut-off is given here; in the data, active means activation above about 11%; inactive means the rest. The full list was thinned out, with actives kept by preference.

In this experiment the target is Sphingosine 1-phosphate receptor 4 (Homo sapiens) (UniProt O95977). As to the kind of experiment: S1P4 receptor agonists, primary screen, cell-based (AID 1509).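 Further: 0% = DMSO vehicle and 100% = reference agonist.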 Particulars: S1P4-expressing cell line, agonist reporter assay; at 4.98 µM; active compounds read high. (A reporter such as luciferase makes a cellular process visible.)
Sphingosine 1-phosphate receptor 4 (Homo sapiens), sequence (O95977 whole entry, looked up): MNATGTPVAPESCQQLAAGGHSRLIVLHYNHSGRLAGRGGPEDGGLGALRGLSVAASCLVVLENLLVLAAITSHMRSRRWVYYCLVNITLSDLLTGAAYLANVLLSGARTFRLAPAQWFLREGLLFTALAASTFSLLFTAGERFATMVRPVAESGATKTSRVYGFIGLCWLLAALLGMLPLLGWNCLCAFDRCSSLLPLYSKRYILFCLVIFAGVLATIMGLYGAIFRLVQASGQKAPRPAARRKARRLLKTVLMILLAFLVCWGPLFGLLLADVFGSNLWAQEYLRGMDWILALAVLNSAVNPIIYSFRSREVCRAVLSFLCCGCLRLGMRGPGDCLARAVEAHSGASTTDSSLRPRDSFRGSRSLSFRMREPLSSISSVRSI
In the case of `CCC(C)(C)NC(=O)C1c2ccccc2Oc2ccccc21`, the activation was 0.03% (inactive).
The same measure for `COc1ccccc1N1N=C(c2cccs2)CC1c1ccccc1` (configuration not stated): 7.12% (inactive); for `Cc1cc(C)cc(Oc2nc3c(C)cccn3c(=O)c2/C=C(\C#N)C(=O)NC2CCS(=O)(=O)C2)c1` (configuration not stated): 2.53% (inactive).
The same measure for `CCC(=O)Oc1cccc(C(=O)Nc2ccc(-c3nnc(-c4ccco4)o3)cc2)c1`: 1.45% (inactive); for `C=CCOc1c(CNn2cn[nH]c2=S)cccc1OC`: 0.93% (inactive); for `COc1ccc(N2C(=O)C(Cc3ccccc3)NC2=S)cc1` (configuration not stated): 18.3% (active).
The same measure for `Cn1c(SCC(=O)N2CCOCC2)nnc1-c1ccc2ncccc2c1`: 1.83% (inactive); for `Cc1ccc2c(c1)c1ncn(Cc3ccc(F)cc3)c(=O)c1n2C`: 0.67% (inactive); for `O=C(CCCn1c(SCC(=O)c2ccccc2)nc2ccccc2c1=O)NCC1CCCO1` (configuration not stated): 0.54% (inactive).
In the case of `COc1ccc(CCNC(=O)COC(=O)Cc2cc(OC)c(OC)c(OC)c2)cc1`, the activation was -1.28% (inactive).
The same measure for `O=C(COC(=O)c1ccco1)NCc1ccc(Cl)cc1`: 0.62% (inactive); for `N#Cc1ccccc1Sc1ccccc1C(=O)OCC(=O)NC1CCCCC1`: 2.4% (inactive).
Under `COc1ccccc1C1CC(=O)n2c(nc(-c3ccccc3)c2-c2ccccc2)S1` (configuration not stated) stands -1.26% (inactive); under `Cc1cc(C)c(C#N)c(SCC(=O)Nc2ccccc2)n1`, 2.39% (inactive); under `Cc1csc(/N=C/N(C)C)c1C#N`, 0.51% (inactive).
Under `CCC(C)NC(=O)N[C@@H](CCSC)C(=O)O` (some centres not stated) stands 1.44% (inactive); under `CCC1=NN2C(=N)/C(=C/c3cc(C)n(-c4ccccc4)c3C)C(=O)N=C2S1`, -0.01% (inactive).
As for `COCCNC(=O)c1ccc(-n2c(SCc3cccnc3)nc3ccccc3c2=O)cc1`, the activation was 1.25% (inactive).
Under `COc1ccc(C2CC(c3cccs3)=NN2c2ccc(F)cc2)cc1OC` (configuration not stated) stands 19.4% (active); under `Cc1ccc2c(c1)nnc1nnc(SCC(=O)O)n12`, 0.65% (inactive); under `Cn1nnnc1NCc1ccc(Cl)c(Cl)c1`, 0.14% (inactive).
The same measure for `COC(=O)c1cc(C(=O)N(Cc2ccccc2)c2ccccn2)cc([N+](=O)[O-])c1`: 1.87% (inactive).

The values above are taken from PubChem BioAssay AID1509 (The Scripps Research Institute Molecular Screening Center, 2009).
